Screens: PubChem, National Center for Advancing Translational Sciences (NCATS)
AmpC inh detg = qHTS Inhibitors of AmpC Beta-Lactamase (assay with detergent); P00811; AmpC hydrolysis of nitrocefin, absorbance 480 nm, 0.01% Triton; Potency, µM (top dose mostly 114 µM), usual class: inhibitors; 370,000 tested, 0.041% active; AID 485294, 2010; also: nearly all actives have a fitted effect of over 25% in size
Target sequence (P00811 whole entry, looked up): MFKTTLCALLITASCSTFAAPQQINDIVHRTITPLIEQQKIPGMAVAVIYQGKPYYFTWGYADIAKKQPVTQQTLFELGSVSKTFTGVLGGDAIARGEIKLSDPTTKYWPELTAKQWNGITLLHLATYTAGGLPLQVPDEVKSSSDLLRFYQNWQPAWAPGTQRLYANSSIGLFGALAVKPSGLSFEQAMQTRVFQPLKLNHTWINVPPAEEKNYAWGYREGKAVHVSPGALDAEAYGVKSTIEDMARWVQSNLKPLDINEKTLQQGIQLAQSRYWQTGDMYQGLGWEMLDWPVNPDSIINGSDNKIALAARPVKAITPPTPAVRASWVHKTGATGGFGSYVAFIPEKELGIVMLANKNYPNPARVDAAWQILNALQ
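AmpC (5.3 nM in the dispensed reagent) in 20 mM phosphate pH 7.0 with 0.01% (detergent screen) or 0.0001% Triton X-100 was preincubated with compounds for 15 min at room temperature. Nitrocefin was then added from an 800 uM solution, and hydrolysis was followed at 480 nm.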
AmpC inh no detg = qHTS Inhibitors of AmpC Beta-Lactamase (assay without detergent). AmpC nitrocefin hydrolysis, absorbance 480 nm, 0.0001% Triton. Potency, µM (titrated, usually from 57.1 µM), most hits filed as inhibitors. 330,000 tested, 0.52% active; also: nearly all actives have a fitted effect of over 20% in size
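20 mM phosphate pH 7.0 + 0.01% (detergent screen) or 0.0001% Triton X-100; 5.3 nM AmpC reagent; cpd preinc 15 min RT; nitrocefin (800 uM stock) to start; A480 q20 s × 4 min; Activity was normalised to no-enzyme and no-compound control wells.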
FMDV inh = High Throughput Screening for Foot and Mouth Disease Virus Antivirals; FMDV antiviral cell-based qHTS; Potency, µM (highest dose often 57.9 µM), hits mostly inhibitors; 410,000 tested, 1.2% active; AID 1159524, 2015; calls by dose curve; tested in HEK293T cells; also: read-out not given here; nearly all actives have a fitted effect of over 45% in size
Sm TGR block = qHTS Assay for the Inhibitors of Schistosoma Mansoni Peroxiredoxins; Schistosoma mansoni thioredoxin glutathione reductase (TGR), Q962Y6; purified TGR, DTNB reduction, TNB absorbance 405 nm; Potency, µM (highest dose often 114 µM), hits mostly inhibitors; 360,000 tested, 3% active; AID 485364, 2010; also: nearly all actives have a fitted effect of over 60% in size
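First, TGR (20 nM dispensed) and NADPH were mixed with compound. Second, a 15 min room-temperature incubation followed. Third, further NADPH and then DTNB were added to start the reaction. Finally, TNB absorbance was monitored kinetically.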
AMA1-RON2 inh = qHTS for Inhibitors of AMA1-RON; Towards Development of Antimalarial Drug Lead: Primary Screen. Plasmodium falciparum AMA1 (3D7) - RON2 peptide interaction. AlphaScreen AMA1-biotinylated RON2 peptide binding. Potency, µM (series often up to 58.2 µM), usual class: inhibitors. 360,000 tested, 0.2% active; also: nearly all actives have a fitted effect of over 45% in size
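AMA1 (3D7) with his tag at 25 nM final met compounds first, then biotinylated RON2 peptide at 25 nM; detection used donor plus acceptor beads, 10 µg/mL apiece, read by AlphaScreen after 30 min at room temperature.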
Hits are given with their value; n = inactive; u = inconclusive; x = no result given; [ ] = dose if it differs, or a comment. This is a sample that favours compounds with a hit; in the whole collection about 4.1% have one here. Unless noted, calls follow the shape of the dose curve; as a rule, active = well fitted curve in the direction sought with a large enough effect; inconclusive = small, poorly fitted or top-dose-only effect, or another doubt; inactive = no such curve, though single readings can be large; an effect the other way counts as inactive or inconclusive.

SMILES	AmpC inh detg	AmpC inh no detg	FMDV inh	Sm TGR block	AMA1-RON2 inh
Cc1ccc(CC(=O)Nc2c(C(=O)N3CCN(c4ccccc4F)CC3)oc3ccccc23)cc1	n	x	n	44.7µM	x
CN1C(=O)NC(=O)/C(=C/c2ccc([N+](=O)[O-])s2)C1=O	n	n	u	8.9µM	u
COCC(=O)N1CCC[C@@]2(CCN(Cc3cc(C(F)(F)F)cc(C(F)(F)F)c3)C2)C1	x	x	n	x	x
Cc1ccc(C)c(N2CCN(C(=O)c3cc4c(=O)oc5ccccc5c4s3)CC2)c1	n	x	n	89µM	x
Cc1noc(C)c1C(=O)N1CCC[C@@]2(CCN(c3ncccn3)C2)C1	x	x	n	x	x
COc1ccccc1C1C(C(=O)c2cc3ccccc3o2)=C(O)C(=O)N1CCN1CCOCC1 (centres undefined)	u	n	n	39.8µM	n
CC(C)(C)NC(=S)N/N=C\c1ccc(-c2ccc([N+](=O)[O-])cc2)o1	n	u	u	2.2µM	n
CCOC(=O)/C=C/C(=O)Nc1ccccc1-c1ccccc1NC(=O)/C=C/C(=O)OCC	u	n	u	13µM	n[2.32 µM]
O=[N+]([O-])c1cccc(/C=C2\CCC(/C=N/Nc3ccc4ccccc4n3)=C2N2CCOCC2)c1	n	n	n	n	n
Cc1ccc2nc(N(CCN3CCOCC3)C(=O)CCS(=O)(=O)c3ccccc3)sc2c1	n	n	n	n	n
C=CCc1ccc(O)c(-c2ccc(O)c(CC=C)c2)c1	n	n	u	44.7µM	n
CC1CCN(C(=O)c2c(NC(=O)c3ccccc3F)sc3c2CCC(C(C)(C)C)C3)CC1 (centres undefined)	n	x	n	n	x
CCCc1cc(N2CCN(C(=O)c3ccco3)CC2)n2c(nc3ccccc32)c1C#N	n	n	n	39.8µM	n
CC(=O)N1c2ccc(S(=O)(=O)N3CCCCCC3)cc2CC1C(=O)NC(C)C (centres undefined)	n	x	n	n	x
C/C=C/C=C/C(=O)N1CC2(CC(c3cccc(NC(=O)CCCCC)c3)=NO2)C[C@H]1C(N)=O (some centres undefined)	n	n	n	u	n
O=C1NC(=O)N(c2ccc(F)cc2)C(=O)/C1=C/c1ccsc1	n	n	n	n	n
O=c1c2ccccc2nc(/C=C/c2cccc([N+](=O)[O-])c2)n1CCO	u	n	n	n	n
CCOC(=O)C(C)(C)N(Cc1ccc(C)cc1)S(=O)(=O)c1ccc(Cl)c([N+](=O)[O-])c1	n	n	25µM	n	n
CCc1ccc(N2CSC3=C(C#N)C(c4cccs4)CC(=O)N3C2)cc1 (centres undefined)	u	n	n	n	n
CC(=O)c1ccc2c(c1)C1C=CCC1C(c1ccc(S(=O)(=O)N3CCOCC3)cc1)N2 (centres undefined)	n	n	n	28µM	n
O=C(NCc1cccc(Cl)c1)C1CCCN(c2nn3cc(-c4ccc(F)cc4)nc3s2)C1 (centres undefined)	n	x	11.2µM	n	x
COc1ccc(/C=C2\SC(N)=NC2=O)cc1	n	n	n	n	n
O=C(Oc1ccc(N(C(=O)c2ccncc2)S(=O)(=O)c2ccc(F)cc2)cc1)c1ccncc1	n	n	n	28µM	n
CC1CCCCN1Cc1c(O)ccc2c(=O)c(-c3ccc(Cl)cc3)c(C(F)(F)F)oc12 (centres undefined)	n	x	n	n	x
CCOC(=O)/C=C/C(=O)Nc1cccc([N+](=O)[O-])c1	n	n	25µM	0.71µM	n
SMILES	AmpC inh detg	AmpC inh no detg	FMDV inh	Sm TGR block	AMA1-RON2 inh
O=C1NC(=S)NC(=O)C1=Cc1ccc(Br)s1	n	n	u	20µM	u
CCOC(=O)c1sc(N/N=C/c2ccccc2)nc1C	n	n	n	n	n
CC1CC2C3CC(F)C4=CC(=O)C=C[C@@]4(C)[C@@]3(F)C(O)C[C@]2(C)[C@]1(O)C(=O)COC(=O)C(C)(C)C (some centres undefined)	x	x	n	x	x
CCOC(=O)c1ccc(-n2c(CCC(=O)O)ccc2-c2ccccc2)cc1O	n	x	n	17.8µM	x
CC(=O)N1CCN(c2ccc(Nc3nc(C)nc4c3oc3ccccc34)cc2)CC1	n	n	25.1µM	n	n
Cc1cc(C)n(CCc2nc(-c3ccco3)cs2)n1	u	n	n	40µM	n
CCC(=O)N(CCC(c1ccco1)C(C)C)Cc1ccccc1 (centres undefined)	n	n	u	n	n
Cc1ncc2c(c1CNC(=O)c1cncs1)CCN(C(=O)c1ccc(-c3ccccc3)cc1)C2	x	x	n	x	x
Cc1cc(NC(=O)COCc2cc(-c3ccc(F)cc3)on2)ccc1Br	n	x	n	n	x
COc1cc(OC)c(N(C)C(=O)c2sc3nc4n(c(=O)c3c2C)CCCC4)cc1Cl	n	x	n	32µM	x
COc1ccc(Cl)cc1NC(=S)NCc1cccnc1	n	n	n	13µM	n
CCOC(=O)N1CCN(c2ncnc3c2cnn3-c2ccc(Cl)cc2)CC1	n	6.3µM	x	n	x
O=C(O)c1cccc(S(=O)(=O)Nc2ccc([N+](=O)[O-])cc2O)c1	n	n	n	n	n
COc1ccc(C2=Nn3c(nnc3-c3ccc(OC)cc3)SC2)cc1	n	n	u	n	n
Cc1ccc(N(CC2CO2)S(=O)(=O)c2ccc([N+](=O)[O-])cc2)cc1 (centres undefined)	n	n	n	31.6µM	n
Cn1cc(C(C[N+](=O)[O-])c2ccccc2)c2ccccc21 (centres undefined)	n	n	n	n	n
CC1=C(n2nnc3ccccc32)C(c2ccccc2)C(C#N)=C(N)O1 (centres undefined)	n	n	n	35µM	n
COCCn1c(=O)c(-c2ccc(OC)cc2)nc2cnc(Nc3cccc(OC)c3)nc21	x	x	n	x	x
Cc1ccc2nc(CNC(=O)c3cc(NC(=O)c4ccccc4)cc4ncn(C5CCCC5)c34)cn2c1	x	x	n	x	x
COC(=O)c1ccc(C2C(C(=O)c3cc4ccccc4o3)=C(O)C(=O)N2CCN2CCOCC2)cc1 (centres undefined)	n	n	n	u	n
COc1ccc(Cl)cc1NC(=S)NCc1ccccn1	u	n	n	n	n
O=c1c(-c2ccco2)[n+]([O-])c2ccccc2n1OCc1ccccn1	n	n	n	17.8µM	n
Cc1nnc(NC(=O)c2cccc(S(=O)(=O)N3CCN(C)CC3)c2)s1	n	n	n	n	n
Cc1cccc2nc(CNC(=O)CN3Cc4cc(Cl)ccc4OC(C)C3)cn12 (centres undefined)	x	x	n	x	x
O=C(O)c1cc(N/N=C/c2ccc3c(c2)OCO3)ccc1Cl	n	n	14.1µM	n	n
CC(OC(=O)c1ccc(-c2ccc([N+](=O)[O-])cc2)o1)C(=O)NC(N)=O (centres undefined)	u	n	n	4.5µM	n
CCOC(=O)C1(CC2CCCCO2)CCN(Cc2ccccc2-c2ccco2)CC1 (centres undefined)	n	n	n	39.8µM	n
CCOC(=O)c1c(C)[nH]c(C)c1S(=O)(=O)N(C)CC(=O)N1CCN(c2ccccc2OC)CC1	n	x	n	n	x
COC(=O)c1c(-c2ccc3ccccc3c2)csc1NC(=O)Cc1ccc(OC)c(OC)c1	n	n	10µM	n	n
O=C(Nc1ccccc1)c1ccc(-c2ccc([N+](=O)[O-])cc2)o1	n	n	n	3.5µM	n
